# Reference: PubChem BioAssay (NCI)
# This is part of a sample that, as a whole, favours compounds with a hit. Of some 83,000 tested, about 20% had one in any assay.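 Step 1: grow cells in 96-well plates. Step 2: add test compound at a single concentration. Step 3: incubate 48 h. Step 4: record percent growth.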 Values without a mark were called inactive. The source made the active and inactive calls.
# System: SK-MEL-28 melanoma
# Assay: NCI-60 one-dose screen, 48 h (100 = growth as untreated, 0 = no growth, -100 = all killed)
# Details: 10 µM unless noted
# Method: Growth inhibition of the SK-MEL-28 human tumor cell line is measured as a screen for anti-cancer activity. Cells are grown in 96 well plates and exposed to the test compound for 48 hours. Compounds are tested at a single concentration, which is 10^-5 M for most compounds. The reported endpoint is percent growth (GI% or GIPRCNT), where numbers from 0 - 100% represent growth inhibition, and numbers from -100% - 0 represent cell death. For example, a value of 40 represents 60% growth inhibition. A value of 0 means no net growth occurred over the course of the experiment. A value of -40 indicates 40% of cells at the beginning of the experiment died by the end of the experiment. A value of -100 means all cells are dead at the end of the experiment.
# NCI-60 Human Tumor Cell Lines Screen was performed using the standard one-dose NCI protocol, which is described in more detail at https://dtp.cancer.gov/discovery_development/nci-60/default.htm.
# Compounds with GIPRCNT values below 10 were considered active. Activity score was based on GIPRCNT using the following formula: […]
# Score is 0 for GIPRCNT values of 100 or above, 50 for GIPRCNT values of 0, and 100 for GIPRCNT values of -100.
row,Structure (SMILES),growth
1,CCCCCCCC/C=C\CCCCCCCCOc1cccc(CC(=O)NCC[N+]2(C)CCOCC2)c1,102%
2,Cc1oc2c(c1C(=O)N1CC[C@@H](N)C1)C(=O)c1c(c(O)c3ccccc3c1O)C2=O,62.9%
3,Cc1cc(=O)oc2c1ccc1oc(C(=O)c3ccccc3)c(C)c12,105%
4,COc1ccc(OC2=C(C#N)C(=N)N3c4ccccc4Sc4ccccc4C3N2)cc1 (stereo not given),76.4%
5,COC(=O)[C@@]12CC[C@@H](C)[C@]3(C[C@@H](c4ccoc4)OC3=O)[C@H]1CC[C@@H]1O[C@@]12C,103%
6,O=C(COc1ccc(/C=C2\CSc3ccccc3C2=O)cc1)c1ccc(Cl)cc1,124%
7,O=C(NCc1cccnc1)c1ccc([N+](=O)[O-])o1,17%
8,N#Cc1c(O)c2c(c(O)c1C#N)C(=O)c1ccccc1C2=O,5.91% (active)
9,COC(=O)CCC(=O)c1ccccc1,108%
10,COc1ccc(-c2cc(=O)oc3c4c(ccc23)OCN(Cc2ccc(F)cc2)C4)cc1,83.4%
11,COc1cc(/C=C2\C(=O)Nc3ccccc32)cc(OC)c1O,90.3%
12,Cc1nc2cc(Nc3nc(NCCO)nc(Nc4ccc(F)cc4)n3)ccc2n1Cc1ccccc1,108%
13,COc1ccc(OC)c2ncccc12,117%
14,Cc1ccc2nc(NC(=O)CSC(=S)N3CCN(C)CC3)sc2c1,116%
15,COc1ccc(NC(=O)c2ccc3c(c2)nc(-c2ccc(Cl)cc2)n3-c2cc(C(C)(C)C)[nH]n2)cc1,95.4%
16,CC(=O)Nc1ccc(Sc2ccc([N+](=O)[O-])o2)cc1,-8.34% (active)
17,O=c1[nH]c(-c2ccncc2)nc2sc3c(c12)CCCCCC3,101%
18,Cc1cc(NS(=O)(=O)c2ccc(NC(=O)COc3ccc(-c4cc5ccccc5[nH]4)cc3)cc2)no1,18.9%
19,O=C1/C(=C/c2ccc([N+](=O)[O-])cc2)Oc2ccc(O)cc21,107%
20,CCCCCn1c(=N)n(CC(O)COc2cccc(C)c2)c2ccccc21 (stereo not given),31.2%

row,Structure (SMILES),growth
1,COc1nc2c(cc1S(=O)(=O)c1ccccc1)CCc1c-2cnn1-c1ccccc1Cl,85.2%
2,Cl.Fc1c[c-]c(-c2ccccn2)c(F)c1.[Pt].c1ccc([PH+](CC[PH+](c2ccccc2)c2ccccc2)c2ccccc2)cc1,-94.1% (active)
3,CCOc1ccc(-c2cnnn2-c2nonc2-n2cccc2)cc1,37.5%
4,O=S(=O)(Nc1ccc(Cl)c(Cl)c1)c1ccc(-c2cnc(C3CC3)o2)cc1,58.3%
5,Fc1ccccc1Nc1ccc2nnc(-c3ccncc3)n2n1,112%
6,CCCN1CCN(c2ccc3nc(-c4ccc5nc(-c6ccc(C(F)(F)F)cc6)[nH]c5c4)[nH]c3c2)CC1,-94.6% (active)
7,COc1nc2c(cc1S(=O)(=O)c1ccccc1)CCc1c-2cnn1-c1cccc(Cl)c1,86.4%
8,Cc1ccc(S(=O)(=O)N2CCc3ccc(O)c4c3C2Cc2ccc3c(c2-4)OCO3)cc1 (stereo not given),44.4%
9,N#CC1=C(N)Oc2cc(N)ccc2C1c1ccc(F)cc1 (stereo not given),84.8%
10,COc1ccc(/C=C/C(=O)N2CCC(O)CC2)cc1OC1CCCC1,115%
11,Cc1nc2cc(Nc3nc(N4CCCCC4)nc(N4CCOCC4)n3)ccc2n1Cc1ccccc1,46.6%
12,Cc1c(NCC(=O)Nc2nc3ccccc3[nH]2)c(=O)n(-c2ccccc2)n1C,110%
13,Cc1cccc2c(=O)c3c(sc12)c(NCCNCCO)nc1ccccc13,-67.4% (active)
14,O=C1C(Cl)=C(NCCCN2CCOCC2)C(=O)c2ccccc21,104%
15,CC(=O)N(CC(O)CO)c1c(I)c(C(=O)NCCO)c(I)c(C(=O)NCC(O)CO)c1I (stereo not given),112%
16,COc1ccc(/C=N/NC(=O)c2cnn(CC(O)Cc3ccccc3)c2N)cc1OC1CCCC1 (stereo not given),107%
17,CC(C)(C)[Si](C)(C)OC1[C@@H](O[Si](C)(C)C(C)(C)C)[C@@H](CNC(=O)NC(=O)C(F)(F)F)O[C@H]1n1cnc2c(NC(=O)Nc3ccccc3)ncnc21 (stereo not given in full),97.9%
18,OC[C@@H](O)[C@@H](O)CO,112%
19,CCC(C)[C@H]1O[C@]2(CC[C@@H]1C)C[C@@H]1C[C@@H](C/C=C(\C)[C@@H](OC3C[C@H](OC)C(O[C@H]4C[C@H](OC)[C@@H](O)[C@H](C)O4)[C@H](C)O3)[C@@H](C)/C=C/C=C3\CO[C@@H]4[C@H](O)C(C)=C[C@@H](C(=O)O1)[C@]34O)O2 (stereo not given in full),-16.6% (active)
20,CCCCC/C=C\C/C=C/CCCCCCCCNC(=O)Nc1ccc([N+](=O)[O-])cc1,106%
